{"source": "PubChem BioAssay AID2685", "about": "(National Center for Advancing Translational Sciences (NCATS), 2010)", "note": "The campaign covered roughly 320,000 compounds. About 2,100 (0.66%) were called active. Roughly 53% stayed inconclusive and do not appear here. Calls follow the shape of the dose curve; as a rule, active = well fitted inhibition curve with a large enough effect in the signal ratio, with a control signal flat (not every such curve was filed as active); inconclusive = small, poorly fitted or top-dose-only effect, or effect the other way, or a change in a side signal; inactive = flat fitted curve, though single readings scatter; the % refers to the signal ratio. This excerpt belongs to a sample that is enriched for actives. Potency is read from the fitted curve at half-maximal effect."}
{"assay": "qHTS Assay for Lipid Storage Modulators in Drosophila S3 Cells;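 as to cell number change: cells counted by Cell Tracker Red CMTPX staining in the red channel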", "conditions": "BODIPY lipid droplet fluorescence, 18-24 h, cells fed with added oleic acid; cell number change: measured here: cell count max response; series mostly up to 46.1 µM", "procedure,_shortened": "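Drosophila S3 cells loaded with oleic acid (400 uM, as added) and compounds at several concentrations; lipid droplets imaged by 488-nm laser-scanning cytometry, 500–530 nm intensity and object ratio to cell channel. Percent activity normalized to 20 uM Triacsin C.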", "units": {"cell number change": "%"}}
{"smiles": "COCCN(C(=O)c1ccco1)c1nnc(-c2ccc(F)cc2)s1", "Potency": "inactive", "cell number change": 4.04}
{"smiles": "Cc1nc(CS(=O)(=O)c2ccccc2)cc(Sc2ccc(Cl)cc2)n1", "Potency": "inactive"}
{"smiles": "O=C(Cc1cccs1)Nc1ccccc1F", "Potency": "inactive", "cell number change": 10.1}
{"smiles": "COc1ccc(CC(NC(C)=O)C(=O)NC2CCN(C(=O)c3cccc(Cl)c3)CC2)cc1OC", "note": "(stereo not drawn)", "Potency": "inactive", "cell number change": -1.21}
{"smiles": "COc1ccc(OC)c(NC(=O)CCN2C(=O)c3ccccc3C2=O)c1", "Potency": "inactive", "cell number change": 23.6}
{"smiles": "Cn1cc([N+](=O)[O-])c(C(=O)Nc2ccc(Br)cn2)n1", "Potency": "inactive"}
{"smiles": "Cc1nn(Cc2ccc(Cl)cc2)c(C)c1NC(=O)C(c1ccccc1)c1ccccc1", "Potency": "23.1 µM (active)", "cell number change": -18.5}
{"smiles": "COc1ccc(CN2C(=O)c3cccnc3C2=O)cc1S(=O)(=O)NC1CCCCC1C", "note": "(stereo not drawn)", "Potency": "inactive", "cell number change": -3.23}
{"smiles": "O=C(COc1ccccc1Cl)Nc1ccc(S(=O)(=O)N2CCOCC2)cc1", "Potency": "inactive", "cell number change": -11.3}
{"smiles": "N/C(=N\\OC(=O)c1cccc2ccccc12)c1cccnc1", "Potency": "inactive", "cell number change": 18.1}
{"smiles": "COc1cc(NC(=O)c2ccccc2)c(OC)cc1NC(C)=O", "Potency": "inactive", "cell number change": -0.51}
{"smiles": "COCCn1c(SCC(=O)NCCc2ccc(OC)c(OC)c2)nc2c([nH]c3ccccc32)c1=O", "Potency": "inactive", "cell number change": 5.96}
{"smiles": "Cc1ccc(C23CC4CC(CC(C(=O)OCC(=O)N(C)C)(C4)C2)C3)cc1", "Potency": "inactive", "cell number change": 4.17}
{"smiles": "COc1ccc(CC(=O)Nc2ccc(/C(C)=N\\NC(=O)c3ccc(Br)o3)cc2)cc1", "Potency": "inactive", "cell number change": 2.49}
{"smiles": "Cc1cccc(NC(=O)c2cccc(N3C(=O)CCC3=O)c2)c1", "Potency": "inactive", "cell number change": -21.8}
{"smiles": "O=C(Cn1cnc2ccccc2c1=O)c1ccccc1", "Potency": "inactive", "cell number change": -5.21}
{"smiles": "COc1cccc(C2=NOC(C(=O)N3CCN(Cc4ccccc4)CC3)C2)c1OC", "note": "(stereo not drawn)", "Potency": "inactive", "cell number change": -0.697}
{"smiles": "O=c1[nH]c(C2CCCN(S(=O)(=O)c3cccc(F)c3)C2)nc2c1nnn2Cc1ccccc1", "note": "(stereo not drawn)", "Potency": "inactive", "cell number change": 10.8}
{"smiles": "CC1(c2ccccc2)CC(c2ccccc2)=Nc2ccccc2N1", "note": "(stereo not drawn)", "Potency": "inactive", "cell number change": 1.92}
{"smiles": "CCc1nn(CCCC(=O)NCc2ccco2)c(=O)c2cc3occc3n12", "Potency": "inactive", "cell number change": -6.49}
{"smiles": "O=C(/C=C/c1cccc([N+](=O)[O-])c1)c1cccs1", "Potency": "23.1 µM (active)", "cell number change": -11.1}
{"smiles": "CCOC(=O)c1c(NC(=O)CSc2nnc(C)c(=O)[nH]2)sc(C)c1-c1ccc(C)cc1", "Potency": "inactive", "cell number change": 18.2}
{"smiles": "CC(CC(=O)N1CCN(c2cccc(Cl)c2)CC1)S(=O)(=O)c1ccc2c(c1)NC(=O)CO2", "note": "(stereo not drawn)", "Potency": "6.51 µM (active)"}
{"smiles": "COc1ccccc1NC(=O)C1CCCN(c2ncnc3c2nc2n3CCCCC2)C1", "note": "(stereo not drawn)", "Potency": "inactive", "cell number change": -12.6}
{"smiles": "COc1ccc2[nH]cc(CCNS(=O)(=O)c3ccc(F)cc3)c2c1", "Potency": "inactive", "cell number change": -14.3}
{"smiles": "O=C(O)c1ccc(-n2nnnc2Oc2cccc3cccnc23)cc1", "Potency": "23.1 µM (active)", "cell number change": -14.4}
{"smiles": "O=C(Nc1cc(=O)[nH]c2ncnn12)c1ccccc1", "Potency": "inactive", "cell number change": -8.14}
{"smiles": "O=C(O)c1ccc(N2C(=O)CC(N3CCN(c4cccc(Cl)c4)CC3)C2=O)cc1", "note": "(stereo not drawn)", "Potency": "inactive", "cell number change": -9.85}
{"smiles": "CCOC(=O)c1sc(NC(=O)c2ccccc2C(=O)O)c(C(=O)OCC)c1C", "Potency": "inactive", "cell number change": -2.04}
{"smiles": "Cc1ccc(S(=O)(=O)Nc2ccc(-n3cnnn3)cc2)c(C)c1", "Potency": "0.58 µM (active)", "cell number change": -8.9}
{"smiles": "CCOc1ccc(C(C(=O)NCC2CCCO2)N(Cc2cccnc2)C(=O)c2snc(C(N)=O)c2N)cc1", "note": "(stereo not drawn)", "Potency": "inactive", "cell number change": -2.82}
{"smiles": "O=C(Nc1ccc(S(=O)(=O)N2CCOCC2)cc1)c1ccco1", "Potency": "inactive"}
{"smiles": "O=C(O)Cn1cc(C(=S)N2CCOCC2)c2ccccc21", "Potency": "23.1 µM (active)", "cell number change": -0.629}
{"smiles": "CC(C(=O)NCC1(c2ccccc2)CCCC1)N1CCOCC1", "note": "(stereo not drawn)", "Potency": "inactive", "cell number change": 9.07}
{"smiles": "CC(C)CCn1c(CN(C)Cc2ccccc2)nc2c1c(=O)n(C)c(=O)n2C", "Potency": "inactive", "cell number change": -8.94}
{"smiles": "CCOc1ccc(NC(=O)CSc2nc(N3CCOCC3)nc(N3CCOCC3)n2)cc1", "Potency": "inactive", "cell number change": 4.32}
{"smiles": "O=C(CCOc1ccccc1)N1CCN(S(=O)(=O)c2cccs2)CC1", "Potency": "inactive", "cell number change": 5.86}
{"smiles": "Cc1ccc(C(=O)OCC(=O)N2CCOCC2)cc1", "Potency": "inactive", "cell number change": -0.794}
{"smiles": "COC(=O)c1c(NC(=O)C2CC2)sc2c1CCN(C(C)=O)C2", "Potency": "inactive"}
{"smiles": "CCC(CC)c1nnc(NC(=O)CN2C(=O)NC3(CCCC3)C2=O)s1", "cell number change": 9, "outcome": "inactive [at 0.369 µM]"}
{"smiles": "Cc1ccc(NC(=O)c2cccs2)cc1", "Potency": "inactive", "cell number change": 20.8}
{"smiles": "c1ccc(CNc2ncnc3sccc23)cc1", "Potency": "16.4 µM (active)", "cell number change": -15.5}
{"smiles": "Cc1cc(Cn2nc(C(=O)NCc3cccc(Br)c3)cc2-c2ccccc2)on1", "Potency": "13 µM (active)", "cell number change": 16.4}
{"smiles": "Cc1ccccc1-n1nc(C)c2cc(C(=O)N3CCOCC3)sc21", "Potency": "inactive", "cell number change": 4.65}
{"smiles": "CC(=O)Nc1ccc(SCC(=O)c2ccc(Br)s2)cc1", "Potency": "inactive", "cell number change": 5.88}
{"smiles": "CC(=O)Nc1cccc(Oc2ncnc3scc(-c4ccccc4)c23)c1", "Potency": "inactive", "cell number change": 1.71}
{"smiles": "Cc1ncsc1C(=O)NCc1ccc(N2CCCC2=O)cc1", "Potency": "2.59 µM (active)"}
